Only some compounds are listed: those with a hit (about 8.1% of all), similar ones and a draw of the others.
Epigenetic reg: epigenetic control regulation, reporter derepression. murine LDR cells, GFP reporter derepression, 30 h. Potency, µM (series often up to 53.9 µM), for inactives: at the highest dose GFP activation, most hits filed as activators. 280,000 tested, 0.2% active; further: % of control where 0% means no effect; nearly all actives have a fitted effect of over 60% in size
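Readout is the number of GFP-expressing murine LDR cells, counted by cytometry following washing. Cells were treated with compound for 30 h at 37 C; the stably integrated CMV-GFP locus is normally silent.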
RORg inh: blocks mouse ROR gamma transcriptional activity. Potency, µM (series often up to 53.6 µM), for inactives: at the highest dose activity change, negative = inhibition, usual class: inhibitors. P51450. 310,000 tested, 5.4% active. Drosophila S2 Gal4-RORgamma UAS-luciferase reporter, 20 h; further: on the % scale 0 is the no-effect control and ±100 the full control effect; nearly all actives have a fitted effect of over 60% in size
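Stable Schneider cell line, Gal4 DNA-binding domain fused to ROR gamma, UAS-luciferase. Cmpd 1 hr RT → CuSO4 700 uM final → 20 hr RT → luciferase reagent 10 min → luminescence.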
PINK1 modulator: changes PINK1 expression. AID 624263. 410,000 tested, 0.2% active. PINK1 immunofluorescence, high-content cytometry, 24 h. Potency, µM (highest dose often 76.6 µM), inactives show top-dose activation (PINK1 increase), most hits filed as activators; active means well fitted activation curve with a large enough effect; inconclusive means small, poorly fitted or top-dose-only effect; cell line not stated here; further: % of control where 0% means no effect; nearly all actives have a fitted effect of over 65% in size
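Stable cell line treated 24 h with compounds at 5 concentrations (CCCP controls), then fixed and immunostained for PINK1 plus nuclear and cell stains; PINK1 immunofluorescence quantified by laser-scanning microplate cytometry.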
Sfp PPTase inh: Sfp phosphopantetheinyl transferase inhibition; Q9F4F7; Biochemical Sfp PPTase activity, qHTS; Potency, µM, for inactives: largest response in the series, negative = inhibition, usual class: inhibitors; 310,000 tested, 3.5% active; AID 1490;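 further: the enzyme is Sfp with the accession as filed and its product quenches rhodamine fluorescence; 0% = enzyme reaction without inhibitor and -100% = no enzyme wells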
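Fluorescence-quenching assay with 15 nM Sfp, 5 uM rhodamine-CoA and 12.5 uM BHQ-2-labelled ybbR peptide in pH 7.6 Hepes/MgCl2 buffer. Enzyme was pre-incubated with compound for 15 min at room temperature. Rate was taken from the 30-min fluorescence change (525/598 nm).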
ClpP mod: qHTS Assay for Activators of ClpP; ATP-dependent Clp protease proteolytic subunit (Bacillus subtilis (strain 168)), P80244; purified B. subtilis ClpP, FRET peptide cleavage, 20 min; Potency, µM (doses to about 57.5 µM), without a hit: at the highest dose activity change, negative = active; 340,000 tested, 1.9% active; AID 651965, 2013; active means well fitted falling curve with a large enough effect; inconclusive means small, poorly fitted or top-dose-only effect; inactive means no such curve, though single readings can be large or run the other way; further: the source files actives as falling curves though it sought activators and does not explain the sign; nearly all actives have a fitted effect of over 65% in size
Target sequence (P80244 whole entry, looked up): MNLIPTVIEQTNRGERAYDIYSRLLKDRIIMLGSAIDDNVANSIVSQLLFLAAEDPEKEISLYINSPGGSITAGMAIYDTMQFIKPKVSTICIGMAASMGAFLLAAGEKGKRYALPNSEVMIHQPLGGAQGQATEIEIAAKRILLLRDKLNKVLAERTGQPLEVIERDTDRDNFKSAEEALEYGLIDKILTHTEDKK
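Purified B. subtilis ClpP, 10 microg/mL final in Tris/HCl pH8 with KCl, BSA, glycerol and Tween-20, cleaved an Abz/nitrotyrosine-quenched decapeptide. Fluorescence (ex 320, em 430) was read at 0 and 20 min at room temperature. Delta was normalized to 5.8 microM ADEP and DMSO/no-enzyme controls.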
Gal4-VP16 FLuc: Gal4-VP16 reporter inhibition counter-screen; Drosophila S2 Gal4-VP16 UAS-luciferase, luminescence, 20 h; Potency, µM (doses to about 53.6 µM), for inactives: top-dose activity, negative = inhibition, usual class: inhibitors; 310,000 tested, 3.5% active; AID 2546;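 further: Gal4-VP16 expression switched on by copper sulfate through the metallothionein promoter; on the % scale 0 is the no-effect control and ±100 the full control effect; nearly all actives have a fitted effect of over 50% in size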
* marks the source's active call; other numbers are inactive results; ? = inconclusive; . = no result given; [ ] = another dose, or the depositor's remark. Unless noted, the call rests on the fitted dose curve; in most records, active means well fitted curve in the direction sought with a large enough effect; inconclusive means small, poorly fitted or top-dose-only effect, or another doubt; inactive means no such curve, though single readings can be large; an effect the other way counts as inactive or inconclusive. Potency means the concentration at half of the fitted maximal effect.

SMILES	Epigenetic reg	RORg inh	PINK1 modulator	Sfp PPTase inh	ClpP mod	Gal4-VP16 FLuc
CCc1cccc(NC(=S)Nc2cccc3ccccc23)c1	.	4µM*	-1%	-10%	4%	7.9µM*
COC(=O)c1cc(C)c(C)cc1NC1OC(CO)C(O)C1O (stereo unspecified)	.	.	-1%	.	3.5µM*	.
O=C(NNC(=S)Nc1ccc(Br)cc1)c1ccccc1Br	.	?	9%	-11%	-5%	?
c1ccc2[nH]c(NCCCc3cnc[nH]3)nc2c1	.	-16%	.	?	.	-13%
COc1ccc(OC)c(NC(=O)c2cc3sccc3n2C)c1	0%	18%	2%[38.3 µM]	-25%	-17%	27%
O=C(CSc1nnnn1-c1ccccc1)N1CCNC1=O	.	18%	3%	2%	-5%	18%
COc1cc(CNCc2ccccn2)ccc1OCC(N)=O	-2%	?	.	89µM*	0%	-8%
CCCc1nn2c(=O)cc(COC(=O)c3cccc(NC(=O)c4cccs4)c3)nc2s1	-1%	.	-1%	.	-1%	.
CCC1C(=O)NCCN1Cc1ccc2c(c1)CN(Cc1cccc(OC)c1)CCO2 (stereo unspecified)	.	.	-1%	.	.	.
COc1cc2c(cc1OC)/C(=C/C(=O)N1CCOCC1)NC(C)(C)C2	0%	31%	-1%	?	13µM*	-13%
Cn1nc(N)c2c(-c3ccc(Cl)cc3)c(C#N)c(N)nc21	1%	19%	-1%	3%	1%	?
COc1ccc(Cc2nnc(NC(=O)CSc3ccccc3)s2)cc1OC	6%	-45%	7%	-6%	1%	-4%
COc1ccc(C2NCCc3c2[nH]c2ccccc32)cc1CSc1nc2ccccc2s1 (stereo unspecified)	-2%	?	-3%	45µM*	-4%	?
O=C1N/C(=N\N=C\c2cccs2)SC1Cc1ccc(Cl)c(Cl)c1 (stereo unspecified)	2%	0.45µM*	6%	3%	2%	0.71µM*
Cc1ccc(-c2nc(-c3cc4cc(Cl)ccc4oc3=O)sc2C)cc1	.	.	0%	.	-5%	.
CCOC(=O)c1c(C)[nH]c(C)c1S(=O)(=O)N(C)CC(=O)Nc1cc(Cl)ccc1OC	-1%	.	0%	.	-1%	.
C=CCSc1nnc(-c2sc(-c3ccccc3)nc2C)n1C	0%	30%	.	13%	35µM*	18%
CC(C)(C)C(=O)NC(=S)NCCc1ccccc1	0%	8.9µM*	4%	?	1%	?
Cc1cc(C)n2nc(SCCCC(=O)c3ccccc3)nc2n1	0%	11%	3%	-5%	.	-17%
C=CCSC1=C(C#N)C(c2cccc(OC)c2)CC(=O)N1 (stereo unspecified)	1%	-14%	0%	35µM*	1%	2%
C/C(=N\NC(=O)c1ccc(CSc2cccc3cccnc23)cc1)C1CCCCC1	1%	-21%	-1%	5%	28µM*	-4%
CNC(=S)Nc1ccc(Nc2ccccc2)cc1	-1%	11µM*	16%[38.3 µM]	3%	0%	-2%
Clc1ccc2nc(N3CCCCC3)[nH]c2c1	-1%	-22%	?	-6%	1%	-22%
Cc1cccc(-c2nc3c4ccccc4nc(NCCc4ccccc4)n3n2)c1	1%	.	2%	.	-8%	.
Cc1cccc(NCc2nc3ccccc3n2Cc2ccccc2)c1	3%	1µM*	1%	12%	-1%	?

Screening data: PubChem BioAssay, National Center for Advancing Translational Sciences (NCATS)
